# The full list was thinned out, with hits kept by preference.
# CapD inh = Bacillus anthracis CapD inhibitors, primary screen, biochemical, fluorescence intensity; CapD gamma-glutamyltranspeptidase (Bacillus anthracis Ames Ancestor); purified CapD enzyme, fluorescence intensity read-out; hits give low values; z-score (test concentration not listed); actives 0.23% (n = 140,000); in the data active means z-score mostly below about -2.9, no sharp cut-off; inactive means mostly above about -1.9
# * hit, by the source's call.
SMILES,CapD inh
CC(O)(CS(=O)(=O)Cc1ccc(Cl)cc1)c1ccc(Cl)c(Cl)c1 (stereo unspecified),-0.17
COc1ccc(-n2nc(C(=O)N(C)c3ccccc3)c3c4ccccc4n(C)c3c2=O)cc1,-4.31*
CC(C)NC(=O)c1ccc2c(=O)n(Cc3ccco3)c(=S)[nH]c2c1,-5.07*
O=C(O)CC/C(=N\Nc1ccc([N+](=O)[O-])cc1)c1ccccc1,-3.59*
O=C1NC(=O)/C(=C\C=C\c2ccccc2)S1,0.62
O=C(c1ccc(Cl)c(Cl)c1)N1CCc2c([nH]c3ccccc23)C1,-0.975
CS(=O)(=O)c1ccc(C(=O)Nc2ccccc2)cc1,-2.85*
COc1ccccc1N1C(=O)NC(=O)/C(=C\c2cc(OC)c(O)c(OC)c2)C1=O,-1.6
CSC(C)C(=O)C1=C(O)c2ccccc2C1=O (stereo unspecified),-2.13
COc1ccc(CCNC(=O)CN2CCOc3ccccc32)cc1OC,-0.08
COc1cc(C(=O)NN2S(=O)(=O)c3ccccc3S2(=O)=O)cc(OC)c1OC,-0.55
CC(=O)N(C(C)=O)c1ncnc2sc3c(c12)CCCC3,-5.36*
O=C(CN1C(=O)COc2ccccc21)Nc1ccc(Cl)cc1,0.06
Cc1cc(N2CCc3ccccc32)n2ncnc2n1,-4.67*
COc1ccc(/C=C/C(=O)C2(O)CCCCC2)cc1,-0.88
COc1ccc(-c2csc3ncnc(-n4nc(C)cc4N)c23)cc1,-0.36
O=C(NNC(=O)C1CCN(Cc2cccc(F)c2)CC1)c1cccs1,-0.085
Oc1[nH]c(=S)sc1C=Nc1ccccc1,0.18
Cc1n[nH]c(C)c1CC(=O)NCCc1ccccc1,-0.4
O=C(O)CC(NC(=O)Cc1ccccc1)C(F)(F)F (stereo unspecified),-0.36
O=C(O)Cn1c(O)c(C=Nc2ccccc2)sc1=S,-7.41*
Cc1cc(C)c(C=C2C(=O)OC(C)(C)OC2=O)[nH]1,-4.07
CC1=NN(c2cc(S(=O)(=O)O)c3cccc(S(=O)(=O)O)c3c2)C(=O)C1,-5.7*
O=C1/C(=C/c2cccs2)Cc2ccccc21,-1.29
Cc1cccc(C(=O)NC(Cc2ccccc2)C(N)=O)c1 (stereo unspecified),1.06
SMILES,CapD inh
CN(C)C(=O)N1CCC(C(=O)c2ccc(Cl)cc2)CC1,0.055
CCOC(=O)c1[nH]c(C)cc1C,-0.645
Cc1ccc(Cl)cc1-n1c(=O)cc(N2CC(C)OC(C)C2)[nH]c1=O (stereo unspecified),-0.78
Cc1ccc(-n2cnc3cc(N=Cc4nc5ccccc5n4C)ccc32)cc1,1.06
CCOC(=O)c1oc2ccccc2c1NC(=O)CCSc1ccccc1,0.255
S=C(NCc1ccccc1)N/N=C/c1ccco1,-1.71
CC(C)C(N)C(O)(c1ccccc1)c1ccccc1 (stereo unspecified),-0.73
Cc1ccc(N=C2NC(=O)C(Cc3cccc(Cl)c3)S2)cc1 (stereo unspecified),-0.04
CC(=O)Oc1ccc(C2Nc3c(C(=O)O)ccc([N+](=O)[O-])c3C3C=CCC32)cc1 (stereo unspecified),-2.67*
COc1ccccc1-c1c(C)nn2c(N3CCc4ccccc43)cc(C)nc12,3.23
CCc1nnc2sc(-c3ccc(Cl)cc3)nn12,0.175
O=C(NCCOc1ccccc1)OCCCCCc1ccccc1,-1.1
Cc1ccc(OCC(=O)Nc2cc(-c3nn(C)c(=O)c4ccccc34)ccc2N2CCOCC2)cc1,-0.445
Cc1ccc2occ(CC(=O)Nc3nnc(C)s3)c2c1,0.34
Cc1cc(/N=C/C=C2\N(C)c3ccccc3C2(C)C)n(CCC#N)n1,-4.36*
CC(CO)NC(=O)OCC1c2ccccc2-c2ccccc21 (stereo unspecified),-1.24
COc1ccc(-c2ccnc(SCC(=O)Nc3ccc(C(C)C)cc3)n2)cc1,-0.425
CCCN(CCC)S(=O)(=O)c1cccc(-c2cn3ccc(C)cc3n2)c1,0.29
CNC(=O)c1ccc2c(c1)CCN2S(C)(=O)=O,0.46
O=C1COc2ccccc2N1C(=O)c1ccc(Cl)cc1,-4.1*
CN1/C(=C/C(=O)CSC2CCCC2)C(C)(C)c2ccccc21,6.47
O=C(Nc1ccc(C(=O)c2ccccc2)cc1)c1ccccc1,-1.41
COCc1cc(C)nc(N2CCOCC2)c1C#N,-0.08
COc1ccc(C[C@H]2NC[C@H](O)[C@H]2OC(C)=O)cc1,-0.335
COc1ccc(N2C(=O)/C(=C\c3ccc(Br)cc3)C(=O)NC2=S)cc1,-1.71
SMILES,CapD inh
NC(=O)CSc1nc2ccccc2c(=O)n1-c1ccccc1,-0.27
CC(C)(C)N=c1scc(-c2ccccc2)n1-c1ccccc1,0.005
O=c1c2cc3c(cc2[nH]c(=S)n1CCN1CCOCC1)OCO3,1.13
CCOc1cccc2c1OC(c1ccc(C(=O)OC)cc1)N1N=C(c3cccnc3)CC21 (stereo unspecified),-0.59
CCS(=O)CCSc1nc(-c2ccc(C)cc2)cc(-c2ccccc2)c1C#N (stereo unspecified),-0.915
COc1ccc(-n2nc(C(=O)N3CCCC3)c3c4ccccc4n(C)c3c2=O)cc1,1.67
CCOC(=O)c1c(C)cc(C)[nH]c1=O,16.5
CC(NC(=O)c1ccco1)C(c1cccs1)N1CCN(c2ccccc2)CC1 (stereo unspecified),-0.205

# Screens deposited in PubChem by ICCB-Longwood Screening Facility, Harvard Medical School.
